A short description of assay [1]: NCI Yeast Anticancer Drug Screen. Data for the rad50 strain (AID 155).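 Also: 0% = growth of vehicle-only cultures of the same strain.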 The conditions noted are these: S. cerevisiae rad50 strain growth inhibition, active compounds read high. In a few lines:
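Readout: growth inhibition relative to vehicle-treated cultures. Compound exposure was carried out in a genetically defined yeast strain deficient in DNA damage repair.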

The nature of assay [2]: NCI Yeast Anticancer Drug Screen. Data for the mec2-1 strain (AID 157). As to conditions: S. cerevisiae mec2-1 strain, active compounds read high. In a few lines:
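Compounds were applied to mec2-1 yeast cells. Their growth was then compared with that of vehicle-treated cultures to give growth inhibition.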

Assay [3] in a line: NCI Yeast Anticancer Drug Screen. Data for the sgs1 mgt1 strain (AID 161).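 Also: 0% = growth of cultures given vehicle only.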 As to conditions: S. cerevisiae sgs1 mgt1 strain, active compounds read high. In a few lines:
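Growth of a repair-deficient yeast mutant was monitored after compound treatment and expressed as inhibition relative to vehicle-treated cultures.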

Assay [4] is described as follows: NCI Yeast Anticancer Drug Screen. Data for the cln2 rad14 strain (AID 165).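 Also: 0% = growth equal to vehicle treated cultures.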 As to conditions: S. cerevisiae cln2 rad14 strain, active compounds read high. In short, it runs like this:
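Strain: cln2 rad14 yeast, altered in cell cycle control and DNA damage repair. Read-out: growth inhibition vs vehicle.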

Assay [5] can be described thus: NCI Yeast Anticancer Drug Screen. Data for the bub3 strain (AID 167). As to conditions: S. cerevisiae bub3 mutant strain, active compounds read high. In short, it runs like this:
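Readout: yeast growth inhibition, expressed relative to vehicle-only wells. The test organism is a mutant strain from a panel with lesions in DNA repair or checkpoint genes.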

Assay [6] is described as follows: NCI Yeast Anticancer Drug Screen. Data for the mlh1 rad18 strain (AID 175). As to conditions: S. cerevisiae mlh1 rad18 strain growth inhibition, active compounds read high. In a few lines: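 A repair-deficient yeast strain is exposed to test compound, and growth is scored relative to vehicle-treated controls.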
Where [7] appears, read: at 5.0 µM (retest, dose inferred, filed as 0.5).
[8] abbreviates: at 50.0 µM (retest, dose inferred, filed as 5.0).

This is part of a sample that, as a whole, favours compounds with a hit. Of some 79,000 tested, about 15% had one in any assay. Unmarked numbers belong to inactive results. The source made the active and inactive calls. Rule as the data show it: active = growth inhibition above about 70%; inactive = the rest.

Regarding `[O-][N+]1=C2CCC/C(=N/O)C2(O)C2CCCCC21N1CCOCC1` (stereo not given), the growth inhibition in assay [1] (setting [7]) is 26%; in assay [1] (setting [8]), 20%; in assay [1] (at 50.0 µM), -8.05%; in assay [2] (setting [7]), 29%; in assay [2] (setting [8]), 19%; in assay [2] (at 50.0 µM) it was -39.8%. The growth inhibition in assay [3] (setting [7]) was 24%; in assay [3] (setting [8]) it was 21%; in assay [3] (at 50.0 µM), -2.1%; in assay [4] (setting [7]) it was 23%; in assay [4] (setting [8]), 26%; in assay [4] (at 50.0 µM), 25.5%. Besides, the growth inhibition was 22% in assay [5] (setting [7]); 14% in assay [5] (setting [8]); -7.1% in assay [5] (at 50.0 µM); 28% in assay [6] (setting [7]); 26% in assay [6] (setting [8]); -3.2% in assay [6] (at 50.0 µM).
`CCCCn1cnc2c(SCc3ccccc3[N+](=O)[O-])nc(N)nc21`: the growth inhibition was 1% in assay [1] (setting [7]); -2% in assay [1] (setting [8]); 94.9% (active) in assay [1] (at 50.0 µM); -2% in assay [2] (setting [7]); 1% in assay [2] (setting [8]); 98.2% (active) in assay [2] (at 50.0 µM). Moreover, the growth inhibition in assay [3] (setting [7]) is 1%; in assay [3] (setting [8]), 2%; in assay [3] (at 50.0 µM), 96.9% (active); in assay [4] (setting [7]), -15%; in assay [4] (setting [8]), -27%; in assay [4] (at 50.0 µM), 90.4% (active). For the same molecule, the growth inhibition was 1% in assay [5] (setting [7]); 30% in assay [5] (setting [8]); 98.7% (active) in assay [5] (at 50.0 µM); 3% in assay [6] (setting [7]); 3% in assay [6] (setting [8]); 96.7% (active) in assay [6] (at 50.0 µM).
Consider `O=C1c2cccc(O)c2C(=O)c2c(OC3OC(CO)C(O)C(O)C3O)cccc21` (stereo not given), for which the growth inhibition in assay [1] (setting [7]) was 6%; in assay [1] (setting [8]), 68%; in assay [1] (at 50.0 µM), 76.8% (active); in assay [2] (setting [7]) it was 10%; in assay [2] (setting [8]) it was 48%; in assay [2] (at 50.0 µM) it was 24.5%. For the same molecule, the growth inhibition in assay [3] (setting [7]) is 4%; in assay [3] (setting [8]) it was 52%; in assay [3] (at 50.0 µM) it was 78% (active); in assay [4] (setting [7]), 16%; in assay [4] (setting [8]) it was 59%; in assay [4] (at 50.0 µM), 34.4%. Also, the growth inhibition in assay [5] (setting [7]) is 6%; in assay [5] (setting [8]), 60%; in assay [5] (at 50.0 µM), 74.8% (active); in assay [6] (setting [7]) it was -7%; in assay [6] (setting [8]), 62%; in assay [6] (at 50.0 µM), 47.5%.
As for `C[N+](C)(C)CC(=O)N/N=C(\C(=O)NC1=C(Cl)C(=O)c2ccccc2C1=O)C(C#N)c1nc(-c2ccc([N+](=O)[O-])cc2)cs1` (stereo not given), the growth inhibition in assay [1] (setting [7]) is 27%; in assay [1] (setting [8]) it was 98% (active); in assay [1] (at 50.0 µM), 76% (active); in assay [2] (setting [7]), 6%; in assay [2] (setting [8]), 97% (active); in assay [2] (at 50.0 µM) it was 56.6%. The growth inhibition is 11% in assay [3] (setting [7]); 97% (active) in assay [3] (setting [8]); 60.3% in assay [3] (at 50.0 µM); 13% in assay [4] (setting [7]); 91% (active) in assay [4] (setting [8]); 50.6% in assay [4] (at 50.0 µM). Moreover, the growth inhibition in assay [5] (setting [7]) is -23%; in assay [5] (setting [8]), 97% (active); in assay [5] (at 50.0 µM), 75.2% (active); in assay [6] (setting [7]), 13%; in assay [6] (setting [8]) it was 97% (active); in assay [6] (at 50.0 µM), 78.7% (active).
As to `O=[N+]([O-])c1ccc(C2=Nn3c(nnc3-c3ccc(Cl)cc3)SC2)o1`, the growth inhibition in assay [1] (setting [7]) is 19%; in assay [1] (setting [8]) it was 83% (active); in assay [1] (at 50.0 µM), 66.5%; in assay [2] (setting [7]) it was 10%; in assay [2] (setting [8]), 44%; in assay [2] (at 50.0 µM) it was 37.7%. For the same molecule, the growth inhibition is 29% in assay [3] (setting [7]); 73% (active) in assay [3] (setting [8]); 62.1% in assay [3] (at 50.0 µM); -2% in assay [4] (setting [7]); 94% (active) in assay [4] (setting [8]); 65.5% in assay [4] (at 50.0 µM). Moreover, the growth inhibition in assay [5] (setting [7]) is 12%; in assay [5] (setting [8]), 93% (active); in assay [5] (at 50.0 µM), 55.9%; in assay [6] (setting [7]), 30%; in assay [6] (setting [8]), 91% (active); in assay [6] (at 50.0 µM), 79.3% (active).
Take `COc1ccc(C(O)/C(=N\NC(N)=S)c2nc3ccc([N+](=O)[O-])cc3[nH]c2=O)cc1OC` (stereo not given): the growth inhibition in assay [1] (setting [7]) is 4%; in assay [1] (setting [8]), 97% (active); in assay [1] (at 50.0 µM), 66.1%; in assay [2] (setting [7]) it was 1%; in assay [2] (setting [8]) it was 99% (active); in assay [2] (at 50.0 µM), 28.2%. The growth inhibition was 4% in assay [3] (setting [7]); 97% (active) in assay [3] (setting [8]); 20.6% in assay [3] (at 50.0 µM); 1% in assay [4] (setting [7]); 98% (active) in assay [4] (setting [8]); 6.55% in assay [4] (at 50.0 µM). Besides, the growth inhibition in assay [5] (setting [7]) was 6%; in assay [5] (setting [8]) it was 98% (active); in assay [5] (at 50.0 µM) it was 22.7%; in assay [6] (setting [7]), 0%; in assay [6] (setting [8]), 97% (active); in assay [6] (at 50.0 µM) it was 52.8%.
Take `O=C1C2Nc3ccccc3SC2C(=O)N1c1ccccc1C(F)(F)F` (stereo not given): the growth inhibition in assay [1] (setting [7]) was 3%; in assay [1] (setting [8]), 35%; in assay [1] (at 50.0 µM) it was 73.8% (active); in assay [2] (setting [7]) it was 3%; in assay [2] (setting [8]) it was 11%; in assay [2] (at 50.0 µM) it was 12.5%. In addition, the growth inhibition was 16% in assay [3] (setting [7]); 24% in assay [3] (setting [8]); 47.4% in assay [3] (at 50.0 µM); 2% in assay [4] (setting [7]); 11% in assay [4] (setting [8]); 46.5% in assay [4] (at 50.0 µM). Also, the growth inhibition in assay [5] (setting [7]) was -1%; in assay [5] (setting [8]), 29%; in assay [5] (at 50.0 µM) it was 13.7%; in assay [6] (setting [7]), 7%; in assay [6] (setting [8]), 44%; in assay [6] (at 50.0 µM), 73.2% (active).
For `O=C1C=CC(=O)c2nc3c(nc21)[nH]c1ccccc13`, the growth inhibition was -9% in assay [1] (setting [7]); 91% (active) in assay [1] (setting [8]); 95.7% (active) in assay [1] (at 50.0 µM); -12% in assay [2] (setting [7]); 94% (active) in assay [2] (setting [8]); 95.4% (active) in assay [2] (at 50.0 µM). The growth inhibition was -23% in assay [3] (setting [7]); 95% (active) in assay [3] (setting [8]); 94.7% (active) in assay [3] (at 50.0 µM); -20% in assay [4] (setting [7]); 94% (active) in assay [4] (setting [8]); 93.5% (active) in assay [4] (at 50.0 µM). In addition, the growth inhibition in assay [5] (setting [7]) is -41%; in assay [5] (setting [8]), 93% (active); in assay [5] (at 50.0 µM), 91.4% (active); in assay [6] (setting [7]), -44%; in assay [6] (setting [8]), 92% (active); in assay [6] (at 50.0 µM), 95.5% (active).
As to `CC(=O)Nc1ccc2c(ccc3cccc[n+]32)c1`, the growth inhibition in assay [1] (setting [7]) was -2%; in assay [1] (setting [8]), 0%; in assay [1] (at 50.0 µM), 96.7% (active); in assay [2] (setting [7]), -10%; in assay [2] (setting [8]), -6%; in assay [2] (at 50.0 µM), 97.2% (active). The growth inhibition is 1% in assay [3] (setting [7]); 10% in assay [3] (setting [8]); 95.8% (active) in assay [3] (at 50.0 µM); -2% in assay [4] (setting [7]); -6% in assay [4] (setting [8]); 95.2% (active) in assay [4] (at 50.0 µM). The growth inhibition in assay [5] (setting [7]) was -7%; in assay [5] (setting [8]), -13%; in assay [5] (at 50.0 µM) it was 96.5% (active); in assay [6] (setting [7]), -1%; in assay [6] (setting [8]), -3%; in assay [6] (at 50.0 µM), 96.3% (active).
For the molecule `C=CCOc1cc(NC(=S)c2sccc2C)ccc1Cl`, the growth inhibition in assay [1] (setting [7]) is 3%; in assay [1] (setting [8]) it was 88% (active); in assay [1] (at 50.0 µM), 81.5% (active); in assay [2] (setting [7]), -5%; in assay [2] (setting [8]), 89% (active); in assay [2] (at 50.0 µM), 87.2% (active). Also, the growth inhibition in assay [3] (setting [7]) is -9%; in assay [3] (setting [8]) it was 88% (active); in assay [3] (at 50.0 µM), 85% (active); in assay [4] (setting [7]), 2%; in assay [4] (setting [8]), 89% (active); in assay [4] (at 50.0 µM) it was 80.2% (active). Also, the growth inhibition is 28% in assay [5] (setting [7]); 94% (active) in assay [5] (setting [8]); 81.3% (active) in assay [5] (at 50.0 µM); 3% in assay [6] (setting [7]); 91% (active) in assay [6] (setting [8]); 81.9% (active) in assay [6] (at 50.0 µM).
